PubChem BioAssay (Tox21)
“And” between values parts separate entries of the source, which are not always exact repeats. Identical values can stand only once. Results filed as inconclusive are left out. A call without a number means that no potency is given here. The source made the active and inactive calls. Unless noted, calls come from the whole dose curve; as a rule, active = well fitted curve in the direction sought with a large enough effect in the repeat runs; inconclusive = weak or mixed curves; inactive = flat fitted curve, though single readings scatter.

Legend:
[1] = qHTS assay to test for compound auto fluorescence at 535 nm (green) in HEK293 cells (AID 720680)
[2] = qHTS assay to test for compound auto fluorescence at 535 nm (green) in HEK293 cell free culture (AID 720682)
How it was run: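 Green-label autofluorescence (485 nm excitation, 535 nm emission) measured on compound added to cell-free culture medium (DMEM, 10% FBS). Output is expressed relative to fluorescein.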

[3] = qHTS assay to test for compound auto fluorescence at 590 nm (red) in HEK293 cell free culture (AID 720683)
How it was run: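 Tox21 10K library compounds were pinned into cell-free DMEM with 10% FBS and fluorescence was read at excitation 540 nm. Activity is expressed as Rose Bengal sodium equivalency.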

[4] = qHTS assay to test for compound auto fluorescence at 590 nm (red) in HepG2 cell free culture (AID 720684)
How it was run: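 Measured in medium alone (MEM containing 10% FBS) following pintool addition of compound; emission at 590 nm with 540 nm excitation, referenced to Rose Bengal sodium.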

[5] = qHTS assay to test for compound auto fluorescence at 460 nm (blue) in HepG2 cell free culture (AID 720685)
How it was run: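 Compound (23 nL) or DMSO pinned into cell-free MEM with 10% FBS; blue fluorescence read at 405/460 nm excitation/emission, expressed as auto-fluorescence equivalency to triamterene.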

[6] = qHTS assay to test for compound auto fluorescence at 535 nm (green) in HepG2 cell free culture (AID 720686)
[7] = qHTS assay to test for compound auto fluorescence at 460 nm (blue) in HepG2 cells (AID 720687)
How it was run: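 Cells (2,000/well in MEM with 10% FBS) attached overnight at 37 C, then were exposed to compound or DMSO for 1 hr at 37 C, 5% CO2. Fluorescence read at Ex/Em 405/460 nm, expressed as triamterene-equivalent signal.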

[8] = biological target: Glucocorticoid receptor (Homo sapiens) (UniProt P04150); assay: qHTS assay to identify small molecule agonists of the glucocorticoid receptor (GR) signaling pathway (AID 720691; active = well fitted activation curve with a large enough effect in the signal ratio in the repeat runs, not every such curve was filed as active; the % refers to the signal ratio)
How it was run: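 GR-bla HeLa cells (beta-lactamase reporter under glucocorticoid response element) were plated 4 h at 37 C/5% CO2, given compounds in DMSO, and incubated 18 h at 37 C. LiveBLAzer B/G FRET substrate was added for 2 h at room temperature, then fluorescence intensity read.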

[9] = biological target: Glucocorticoid receptor (Homo sapiens) (UniProt P04150); assay: qHTS assay to identify small molecule antagonists of the glucocorticoid receptor (GR) signaling pathway (AID 720692; active = well fitted inhibition curve with a large enough effect in the signal ratio in the repeat runs, not every such curve was filed as active; the % refers to the signal ratio; note: potency is the fitted concentration of half-maximal effect)
How it was run: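 GR-bla HeLa cells (beta-lactamase reporter under glucocorticoid response element) were pre-plated 4 h at 37 C, treated with compounds plus 5 nM dexamethasone (final) for 18 h, then read by LiveBLAzer B/G FRET fluorescence after 2 h.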

[10] = qHTS assay to test for compound auto fluorescence at 460 nm (blue) in HEK293 cell free culture (AID 720681)
How it was run: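 Test compounds were pinned into cell-free culture medium (DMEM with 10% FBS) and fluorescence was read directly at Ex/Em 405/460 nm. Signals were expressed as fluorescence equivalents of triamterene, with DMSO vehicle as control.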

Glucocorticoid receptor (Homo sapiens), sequence (P04150 whole entry, looked up): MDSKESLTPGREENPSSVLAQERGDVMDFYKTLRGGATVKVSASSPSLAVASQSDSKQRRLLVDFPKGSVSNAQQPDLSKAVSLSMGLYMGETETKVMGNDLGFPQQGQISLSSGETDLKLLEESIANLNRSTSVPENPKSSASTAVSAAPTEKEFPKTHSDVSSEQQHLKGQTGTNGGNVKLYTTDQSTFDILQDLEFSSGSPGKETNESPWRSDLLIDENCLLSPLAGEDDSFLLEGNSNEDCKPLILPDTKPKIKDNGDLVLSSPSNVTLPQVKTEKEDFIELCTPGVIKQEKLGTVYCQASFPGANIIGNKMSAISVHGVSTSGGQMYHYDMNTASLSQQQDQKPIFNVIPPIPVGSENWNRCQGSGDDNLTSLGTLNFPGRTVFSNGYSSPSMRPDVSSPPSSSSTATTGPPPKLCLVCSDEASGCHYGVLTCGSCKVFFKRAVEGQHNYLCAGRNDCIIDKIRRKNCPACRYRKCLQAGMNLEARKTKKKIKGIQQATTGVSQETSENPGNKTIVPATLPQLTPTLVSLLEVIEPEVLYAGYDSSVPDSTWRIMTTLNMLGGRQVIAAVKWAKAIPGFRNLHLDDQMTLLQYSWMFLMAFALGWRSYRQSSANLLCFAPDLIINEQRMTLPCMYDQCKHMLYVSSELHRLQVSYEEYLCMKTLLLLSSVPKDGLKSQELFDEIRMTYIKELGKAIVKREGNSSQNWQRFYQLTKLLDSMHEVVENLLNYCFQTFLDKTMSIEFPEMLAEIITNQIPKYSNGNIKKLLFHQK

Structure (SMILES) | outcome [1] | outcome [2] | outcome [3] | outcome [4] | outcome [5] | outcome [6] | outcome [7] | outcome [8] | Potency [9] | outcome [10]
CN=C=S | inactive | inactive | inactive | inactive | inactive | inactive | inactive | – | – | –
CNC(=O)Oc1ccccc1OC(C)C | inactive | inactive | inactive | inactive | inactive | – | inactive | inactive | inactive | –
NCC(O)c1ccc(O)cc1 (configuration not stated) | inactive | inactive | inactive | inactive | inactive | inactive | inactive | – | – | –
CCNc1nc(NC(C)C)nc(SC)n1 | inactive | inactive | inactive | inactive | inactive | inactive | – | – | – | –
C=C(C)CCl | inactive | inactive | inactive | inactive | inactive | – | – | inactive | inactive | inactive
Cc1[nH]c(=O)n(C(C)(C)C)c(=O)c1Cl | – | inactive | inactive | inactive | inactive | inactive | – | – | – | inactive
CC(C)N1C(=O)c2ccccc2NS1(=O)=O | inactive | inactive | inactive | inactive | inactive | – | inactive | inactive | inactive | –
OC(O)C(Cl)(Cl)Cl | – | inactive | inactive | inactive | inactive | inactive | – | – | – | inactive
CC(Br)C(=O)O (configuration not stated) | inactive | inactive | inactive | inactive | inactive | inactive | – | inactive | inactive | –
CN1C(=O)CN=C(c2ccccc2)c2cc(Cl)ccc21 | inactive | inactive | inactive | inactive | inactive | inactive | inactive | inactive | 13.4 µM (active) and 28 µM (active) | –
Cc1cc(Cl)ccc1O | inactive | inactive | inactive | inactive | inactive | – | – | inactive | inactive | inactive
COc1ccc2c3c1O[C@H]1[C@@H](O)C=C[C@H]4[C@@H](C2)N(C)CC[C@@]341 | inactive | inactive | inactive | inactive | inactive | inactive | inactive | – | – | –
[O-][Cl+2]([O-])O | inactive | inactive | inactive | inactive | inactive | – | inactive | – | – | –
CCCCCOC(=O)c1ccccc1C(=O)OCCCCC | inactive | inactive | inactive | inactive | inactive | inactive | – | inactive | inactive | –
Clc1cccc(Cl)c1Cl | inactive | inactive | inactive | inactive | inactive | – | inactive | inactive | inactive | inactive
O=NN1CCCC1 | inactive | inactive | inactive | inactive | inactive | – | – | inactive | inactive | inactive
C1CN2CCN1CC2 | inactive | inactive | inactive | inactive | inactive | inactive | inactive | – | – | –
O=c1n(Cl)c(=O)n(Cl)c(=O)n1Cl | inactive | inactive | inactive | inactive | inactive | inactive | – | inactive | inactive | –
Cc1ccc([N+](=O)[O-])cc1C | inactive | inactive | inactive | inactive | inactive | inactive | – | – | – | –
CC(C)NC(=O)N1CC(=O)N(c2cc(Cl)cc(Cl)c2)C1=O | – | inactive | inactive | inactive | inactive | inactive | inactive | – | – | inactive
Cc1cc(-c2cc(C)c(N)c(C)c2)cc(C)c1N | inactive | inactive | inactive | inactive | inactive | inactive | inactive | inactive | – | –
CCCCCCCCCCCC#N | inactive | inactive | inactive | inactive | inactive | – | – | inactive | inactive | inactive
BrCCBr | – | inactive | inactive | inactive | inactive | – | inactive | inactive | inactive | inactive
Nc1ccc(Oc2ccc(N)cc2)cc1 | – | inactive | inactive | inactive | inactive | inactive | – | inactive | inactive | inactive
CCC[N+](=O)[O-] | – | inactive | inactive | inactive | inactive | – | – | – | – | –
O=C(NC(=O)c1c(F)cccc1F)Nc1cc(Cl)c(OC(F)(F)C(F)C(F)(F)F)cc1Cl (configuration not stated) | – | inactive | inactive | inactive | inactive | – | inactive | inactive | inactive | inactive
Clc1ccccc1Cl | – | inactive | inactive | inactive | inactive | inactive | inactive | inactive | inactive | inactive
Nc1ccccc1C(=O)O | – | inactive | inactive | inactive | inactive | inactive | inactive | – | – | inactive
CC(C)OC(=O)Nc1ccccc1 | – | inactive | inactive | inactive | inactive | inactive | inactive | – | – | inactive
C#CC(C)(C)NC(=O)c1cc(Cl)cc(Cl)c1 | – | inactive | inactive | inactive | inactive | inactive | – | inactive | inactive | inactive
